Broadly, the Kd is a measure of binding affinity in units of concentration. Low readings indicate tighter binding, high ones weaker binding.

The text below walks through data of paper PMC5913336, “True equilibrium measurement of transcription factor-DNA binding affinities using automated polarization microscopy”.

Sequence of Oc (P22810 52-141): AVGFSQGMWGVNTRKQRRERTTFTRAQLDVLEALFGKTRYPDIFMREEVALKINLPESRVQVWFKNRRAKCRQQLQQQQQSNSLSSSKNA

This assay addresses Oc (Drosophila melanogaster, UniProt P22810 52-141). As to the kind of experiment: FP; 33 mM phosphate pH 7.0, 90 mM NaCl, 0.01% Tween 20, 0.1 mM DTT, 0.5% agarose; room temperature. The settings on record: tags: N-GST (pGEX-6P-1, kept); dsDNA, one strand shown.
For AGTTGATCCCCT, the binding signal is 15.1 Kd / Kd of best base at the position.
AGTTAATCCCCT yielded a Kd of around 3.8 nM.
AGTTAATCCCGT: the binding signal was 1.2 Kd / Kd of best base at the position.
Still for that read-out and setting: the figure for AGTTAACCCCCT is 60 Kd / Kd of best base at the position; for AGTTAATCCCCG it is 1.11 Kd / Kd of best base at the position; for AGTTAATTCCCT it is 123 Kd / Kd of best base at the position.
The same measure, in the same setting: the figure for AGTTAAACCCCT is 93.6 Kd / Kd of best base at the position; for AGTTAATGCCCT it is 140 Kd / Kd of best base at the position; for AGTTAAGCCCCT it is 18 Kd / Kd of best base at the position.
The same measure, in the same setting: the figure for GGTTAATCCCCT is 1.35 Kd / Kd of best base at the position.
On to AGTTAATCCCTT, for which the binding signal is 1.11 Kd / Kd of best base at the position.
In the case of AGGTAATCCCCT, the binding signal was 3.1 Kd / Kd of best base at the position.
Still for that read-out and setting: the figure for AGCTAATCCCCT is 2.31 Kd / Kd of best base at the position.
Same read-out and setting: the figure for AGTTATTCCCCT is 16.4 Kd / Kd of best base at the position; for ACTTAATCCCCT it is 1.03 Kd / Kd of best base at the position.
As to AGATAATCCCCT, the binding signal is 183 Kd / Kd of best base at the position.
AGTTAATCCACT: the binding signal is 1.54 Kd / Kd of best base at the position.
On the same count and under the same terms, the figure for TGTTAATCCCCT is 3.64 Kd / Kd of best base at the position; for AGTGAATCCCCT it is 176 Kd / Kd of best base at the position.
With AGTTAATCCCAT, the binding signal is 1.11 Kd / Kd of best base at the position.
In the case of AATTAATCCCCT, the binding signal was 2.08 Kd / Kd of best base at the position.
Consider AGTTAGTCCCCT, for which the binding signal is 6.2 Kd / Kd of best base at the position.
As for AGTTAATCTCCT, the binding signal is 3.07 Kd / Kd of best base at the position.
The same measure, in the same setting: the figure for AGTTTATCCCCT is 1.7 Kd / Kd of best base at the position; for AGTTCATCCCCT it is 177 Kd / Kd of best base at the position.
As to AGTTAATCCTCT, the binding signal is 1.44 Kd / Kd of best base at the position.
Same read-out and setting: the figure for AGTAAATCCCCT is 19.8 Kd / Kd of best base at the position; for AGTTAATCCCCC it is 1.11 Kd / Kd of best base at the position.
Still for that read-out and setting: the figure for AGTTACTCCCCT is 12 Kd / Kd of best base at the position; for AGTTAATCCCCA it is 1.11 Kd / Kd of best base at the position.
On the same count and under the same terms, the figure for AGTTAATCCGCT is 1.09 Kd / Kd of best base at the position; for AGTTAATCGCCT it is 6.1 Kd / Kd of best base at the position; for AGTCAATCCCCT it is 340 Kd / Kd of best base at the position.
With ATTTAATCCCCT, the binding signal is 2.15 Kd / Kd of best base at the position.
Same read-out and setting: the figure for AGTTAATCACCT is 7.07 Kd / Kd of best base at the position; for AGTTAATACCCT it is 251 Kd / Kd of best base at the position.
On the same count and under the same terms, the figure for CGTTAATCCCCT is 2.09 Kd / Kd of best base at the position.
